# In PubChem BioAssay (EPA / NIEHS):
# Activity calls are given as the source filed them. The calls were made as follows: active = hit-call score of the fitted dose curve at least 0.9, where 1 is the maximum; inactive = score below 0.9.
# Target: Paired box protein Pax-6 (Homo sapiens) (UniProt P26367)
# Assay: ATG_Pax6_CIS: Attagene CIS-FACTORIAL HepG2 Assay for human Paired Box 6 (PAX6) (AID 2282956)
# Details: HepG2 CIS-FACTORIAL PAX6 reporter transcription, RNA readout; actives raise or lower the signal
# Procedure: ATG_CIS is a cell-based, multiplexed-readout assay that uses HepG2, a human liver cell line, with measurements taken at 24 hours after chemical dosing in a 24-well plate.ATG_Pax6_CIS is one of 52 assay component(s) measured or calculated from the ATG_CIS assay. It is designed to make measurements of mRNA induction, a form of inducible reporter, as detected with fluorescence intensity signals by Reverse transcription polymerase chain reaction (RT-PCR) and Capillary electrophoresis technology.Data from the assay component ATG_Pax6_CIS was analyzed into 1 assay endpoint. This assay endpoint, ATG_Pax6_CIS, was analyzed with bidirectional fitting relative to DMSO as the negative control and baseline of activity. Using a type of inducible reporter, measures of mRNA for gain or loss-of-signal activity can be used to understand the reporter gene at the transcription factor-level as they relate to the gene PAX6. Furthermore, this assay endpoint can be referred to as a primary readout, because this assay has produced multiple assay endpoints where this one serves a reporter gene function. To generalize the intended target to other relatable targets, this assay endpoint is annotated to the dna binding intended target family, where the subfamily is paired box protein.
# Human liver HepG2 cells are transiently transfected with multiple reporter transcription units (MRTUs) in 6-well plates using FuGene 6 reagent (Roche; 3 ml FuGene/1 mg DNA). The MRTU constructs are regulated by a cis-regulating element (promoter). […] A major difference between the CIS and TRANS system is that in CIS activities of endogenous TFs are measured, whereas the TRANS assay evaluates changes in activities of exogenous, chimeric NR-Gal4 proteins. […] At the end of 24 hour incubation, total RNA was isolated using TriZol reagent (Invitrogen). The isolated RNA is then reverse-transcribed using oligo(dT) primer and Mo-MLV reverse transcriptase (Invitrogen) with DNAse I (Ambion) treatment for 30 min. The one-tenth of the produced cDNA was amplified by PCR using Taq DNA polymerase (Invitrogen) and two reporter sequence-specific primers. The PCR products were fluorescently labeled by primer extension with 6-arboxyfluorescein (6-FAM) 5'-labeled reporter sequence-specific primer (2 min at 95 C, 20 s at 68 C and 10 min at 72 C) and these products were digested with 5U of HpaI (New England Biolabs) for 2h at 37 C. The fragments were purified using Qiaquick PCR columns (Qiagen), analyzed on an ABI 3130xL genetic analyzer (Applied Biosystems) with peak positions identified by using a set of X-rhodamine (ROX)-labeled MapMarker1000 molecular weight standards (BioVentures). The raw capillary electrophoresis data was processed using Attagraph software (Attagene).
# Chain of Paired box protein Pax-6 (Homo sapiens) (P26367 whole entry, looked up): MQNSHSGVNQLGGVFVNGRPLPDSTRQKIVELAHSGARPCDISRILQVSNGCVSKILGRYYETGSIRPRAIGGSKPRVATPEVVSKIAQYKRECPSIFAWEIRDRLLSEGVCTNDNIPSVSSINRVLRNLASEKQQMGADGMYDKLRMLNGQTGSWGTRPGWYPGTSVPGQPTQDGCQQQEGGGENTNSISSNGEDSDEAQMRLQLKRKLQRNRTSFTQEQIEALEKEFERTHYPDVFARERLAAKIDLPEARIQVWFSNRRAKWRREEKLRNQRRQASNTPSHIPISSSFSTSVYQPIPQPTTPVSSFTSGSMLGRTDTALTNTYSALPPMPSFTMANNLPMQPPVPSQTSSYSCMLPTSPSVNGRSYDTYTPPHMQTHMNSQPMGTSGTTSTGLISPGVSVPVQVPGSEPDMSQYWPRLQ
SMILES,outcome,AC50
CCCCCCO,inactive,
CC1=NN(c2ccc(S(=O)(=O)O)cc2)C(=O)C1N=Nc1ccccc1 (stereo not given),inactive,
CC1CCC(=O)C1=O (stereo not given),inactive,
COc1cc(C)ccc1O,inactive,
CCC(=O)C1CC(C(C)C)CC=C1C (stereo not given),inactive,
CN(C)Cc1cc(CN(C)C)c(O)c(CN(C)C)c1,inactive,
CC(=O)OC(C)c1ccccc1 (stereo not given),inactive,
CCCCCCCC(=O)OCC,inactive,
CCCCCCCOC(=O)c1ccc(O)cc1,inactive,
O=C1CCCN1C1CCCCC1,inactive,
CCCCCCCCCCCCC,inactive,
CCCCCCCCCCCCCc1ccccc1,inactive,
C=CC(=O)NC(C)(C)C,inactive,
CCCCCCCCCCCC(C)=O,inactive,
CC(C)C(=O)OCCOc1ccccc1,inactive,
Cc1ccc(C)c(OCCCC(C)(C)C(=O)O)c1,inactive,
CC(C)CC(=O)OCc1ccccc1,inactive,
C=C(C)C(=O)OCC(O)COc1ccc(C(C)(C)c2ccc(OCC(O)COC(=O)C(=C)C)cc2)cc1 (stereo not given),,42.2 µM (active)
COCC(=O)O,inactive,
CO[Si](C)(C)OC,inactive,

SMILES,outcome,AC50
CN1CCN(C)CC1,inactive,
CCCCOC(=O)C(C)CC (stereo not given),inactive,
CC(CC(C)C)=NO,inactive,
O=C(OCc1ccccc1)c1ccc(O)cc1,,144 µM (active)
CCCCCCCCCCCC(=O)OCC,inactive,
O=C(O)CCCC(=O)O,inactive,
CC(Cl)COP(=O)(OCC(C)Cl)OCC(C)Cl (stereo not given),inactive,
CCc1cccc(CC)c1,inactive,
CCCCC1C(=O)N(c2ccccc2)N(c2ccccc2)C1=O,inactive,
C=CC(=O)O[C@H]1C[C@@H]2CC[C@@]1(C)C2(C)C,inactive,
c1ccc(-c2nc3ccccc3[nH]2)cc1,inactive,
CC(=O)CCC1=C(C)CCCC1(C)C,inactive,
CCCCC/C=C\C/C=C\CCCCCCCC(=O)O,,133 µM (active)
Cc1c(O)cccc1O,inactive,
CC(C)c1ccc2ncccc2c1,inactive,
N=C1C=CC(=C(c2ccc(N)cc2)c2ccc(N)cc2)C=C1,,37.8 µM (active)
CCC(C)C(=O)OCCc1ccccc1 (stereo not given),inactive,
CC(C)(C)N,inactive,
C=CC(C)(O)CC/C=C(\C)CC (stereo not given),inactive,
CCCC(C)C(=O)OCC (stereo not given),inactive,
